Measurements reported in article PMC7819943, “Rice protein-binding microarrays: a tool to detect cis-acting elements near promoter regions in rice”.
Whole data set: some 39,000 sequences, median “fluorescence intensity (a.u.)” near 4,300, cut for the highest 2% near 39,000. The list comes from a sample in which the highest values are over-represented; it also holds similar and randomly drawn sequences.

Biological target: T1, OsSMF1 (Oryza sativa, UniProt Q6ZLB0 1-436)
T1 sequence: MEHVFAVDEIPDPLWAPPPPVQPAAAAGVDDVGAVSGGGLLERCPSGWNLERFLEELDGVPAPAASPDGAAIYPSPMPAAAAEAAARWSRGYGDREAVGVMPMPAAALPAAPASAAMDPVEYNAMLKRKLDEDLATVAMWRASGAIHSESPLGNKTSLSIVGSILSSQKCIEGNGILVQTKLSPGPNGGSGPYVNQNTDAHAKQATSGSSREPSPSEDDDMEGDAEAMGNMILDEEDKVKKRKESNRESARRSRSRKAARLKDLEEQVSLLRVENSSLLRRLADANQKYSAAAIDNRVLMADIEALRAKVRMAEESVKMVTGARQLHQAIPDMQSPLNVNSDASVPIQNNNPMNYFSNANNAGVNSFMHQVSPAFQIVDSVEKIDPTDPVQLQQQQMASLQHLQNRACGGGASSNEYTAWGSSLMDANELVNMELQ
Test: protein-binding microarray (RPBM); PBS, 2% BSA, 51.3 ng/ul salmon testes DNA, 50 uM zinc acetate, 200 nM TF, 25 C, 1 h; high values mean tight binding
Settings: protein: recombinant; tags: N-terminal polyhistidine and DsRed monomer fusion (pET32a); chain copies: 2; label: CyDye5-dUTP incorporated in the synthesized complementary strand; 3' TTTTT single-stranded linker to array surface; dsDNA, one strand shown
Method in brief: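 In PBS with 2% BSA, salmon testes DNA and 50 µM zinc acetate, 200 nM protein was incubated on a custom Agilent array at 25 °C for 1 h and then washed off. The array had been made double-stranded by primer extension with Cy5-dUTP and blocked with 2% BSA. The proteins were transcription factors fused N-terminally to polyhistidine and DsRed, expressed in E. coli BL21-CodonPlus and purified on Ni–NTA. The binding signal is per-feature fluorescence intensity (arbitrary units) from an Axon 4000B scanner.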

Sequence	binding signal
TGGGTTGAATATGAGCTTGAATATTGGTGGAGTGATACATCGGAGTCACCTAGTGCAG	3240 fluorescence intensity (a.u.)
AAAGCCAAACAAGTGTCCAAACGGCTAGGAGTCAACCTCGCGGAGTCACCTAGTGCAG	41200 fluorescence intensity (a.u.)
TTATTTCTACTGCCACGTAGGTGCCACGTCAACGCCACGTCGGAGTCACCTAGTGCAG	37400 fluorescence intensity (a.u.)
CTTCGGCCTTAGCTCCAAATCCGATGTAAATTTACCAAATCGGAGTCACCTAGTGCAG	61700 fluorescence intensity (a.u.)
AGTACTGGATGTGACACATCCTGGTACTACGAATCTGAACCGGAGTCACCTAGTGCAG	3910 fluorescence intensity (a.u.)
AGAAGGGGAGAAAAGGAAACCGATCTCGGTCATGGCCACGCGGAGTCACCTAGTGCAG	50900 fluorescence intensity (a.u.)
CCATGTAAGTGCCACGTCAACGCCACGTGGATCGAAGACTCGGAGTCACCTAGTGCAG	55500 fluorescence intensity (a.u.)
CACCAGCACATAAACACAAACCCACAGAAGACATTGCATTCGGAGTCACCTAGTGCAG	5420 fluorescence intensity (a.u.)
GGGAGGAAGAAGAAAGGGAGAGAGAGGGGATGACATGTGGCGGAGTCACCTAGTGCAG	5680 fluorescence intensity (a.u.)
ATCTAGCGACGAGAAGAGAGGAAGGGAGGGAGGCGTCACGCGGAGTCACCTAGTGCAG	3830 fluorescence intensity (a.u.)
TGTGAATTGCATCAACCGAAAAGTAGATATTGGAGTATTTCGGAGTCACCTAGTGCAG	65500 fluorescence intensity (a.u.)
CTGCTTGAATCCTTCTCGCTGAGCTGGCCTGCAGCCTTTTCGGAGTCACCTAGTGCAG	7190 fluorescence intensity (a.u.)
AATCCGCCGAGGGACTTATTGTGACCGGTTTTGATTAGTTCGGAGTCACCTAGTGCAG	19600 fluorescence intensity (a.u.)
GGGCAGATCCGGCGCCCGACGCCGGCGGATCCGCCGTCGTCGGAGTCACCTAGTGCAG	32500 fluorescence intensity (a.u.)
GACAAAGTCACACTGTCACACGTATTACCGGTTACAAACTCGGAGTCACCTAGTGCAG	3940 fluorescence intensity (a.u.)
AGCGAGAGAAGATGCTGACGTGGCATCATGACATGTGGGGCGGAGTCACCTAGTGCAG	19300 fluorescence intensity (a.u.)
CGTCAGCCTGCAATCGCTTTCTGGGCCCAATAGTACGGGCCGGAGTCACCTAGTGCAG	8490 fluorescence intensity (a.u.)
GTCCGATCGGACGCACCACGCATCCTAGCCGTCCACGCCACGGAGTCACCTAGTGCAG	3180 fluorescence intensity (a.u.)
CAACAGCAGCAGCTACAACGCGGCATCCATGGCCGCCGCGCGGAGTCACCTAGTGCAG	53300 fluorescence intensity (a.u.)
ACATACATATATATATATATATATACATACATATATATATCGGAGTCACCTAGTGCAG	3740 fluorescence intensity (a.u.)
ATAAAGAATATGTAGAATTGGAACTATGCTAAGAGAAGAGCGGAGTCACCTAGTGCAG	3280 fluorescence intensity (a.u.)

Sequence	binding signal
ACACTACCAATAGCTGGTACTTATTCAGCACAATAAGCTACGGAGTCACCTAGTGCAG	46400 fluorescence intensity (a.u.)
GATTCGTCTCGCGATTTCCATTCAAACTGTGCAATTAGTTCGGAGTCACCTAGTGCAG	28000 fluorescence intensity (a.u.)
TCGGCCAATGCGGAGCCGTCAGCTCTCCGCTGCTCGGCTACGGAGTCACCTAGTGCAG	44400 fluorescence intensity (a.u.)
ACTACAAATAGATCGAACAGAAACAGAGCATCACGACGACCGGAGTCACCTAGTGCAG	40300 fluorescence intensity (a.u.)
CCCCACCACCTCATCGATCCGCGCCACCACCCAACCCACCCGGAGTCACCTAGTGCAG	4250 fluorescence intensity (a.u.)
AACATCATATATTGATGATTATTTGCTGCATAAGGAGATGCGGAGTCACCTAGTGCAG	4070 fluorescence intensity (a.u.)
ATTCGTCTGAAAATTGTGTTTCACATGCGTCATTTCTCTACGGAGTCACCTAGTGCAG	5080 fluorescence intensity (a.u.)
AAAAGACTGGAATACGTGGCGAACAAACTTTATTACACAACGGAGTCACCTAGTGCAG	6740 fluorescence intensity (a.u.)
CTTGCCGTCGAAGCGAAGGAACCGCCACCCGACGTCAGCTCGGAGTCACCTAGTGCAG	5050 fluorescence intensity (a.u.)
CGGTGCGAGGTACTACGTCAAGGCGTACGAGGCCAGGTACCGGAGTCACCTAGTGCAG	3140 fluorescence intensity (a.u.)
GACTGTACACATGAAGGAACATATGTGCTGAAATACTGTACGGAGTCACCTAGTGCAG	26100 fluorescence intensity (a.u.)
TCTGAGTTACTTCCAAGTTGACTAGTTACCTCTTACTACCCGGAGTCACCTAGTGCAG	3260 fluorescence intensity (a.u.)
AAGAGGATCGCAATCGTGAAAACTTCGCAAGTGTTCAGAACGGAGTCACCTAGTGCAG	59100 fluorescence intensity (a.u.)
TCCTTCTTCCTTGGCCTCTTCCTAATGACAAGCCCTTGCGCGGAGTCACCTAGTGCAG	3610 fluorescence intensity (a.u.)
CGGCGCCTAGACTGCGTATCGTAGCTGTCGAACGTGTCGTCGGAGTCACCTAGTGCAG	3640 fluorescence intensity (a.u.)
TACTTTCGTTTGCAAATATGCGGAATGATGGGGCTGTTTCCGGAGTCACCTAGTGCAG	3700 fluorescence intensity (a.u.)
CGCTGCTGCCGTCACAGAAGGTGCTGACATGGCCTGGGGTCGGAGTCACCTAGTGCAG	7520 fluorescence intensity (a.u.)
ATGTTTGTGAAGTGACATATCACATATTGATCTATCATACCGGAGTCACCTAGTGCAG	5200 fluorescence intensity (a.u.)
AATTGTTTACTGATCTTTGCGTTAATGATGATTGTGCCCTCGGAGTCACCTAGTGCAG	3160 fluorescence intensity (a.u.)
CACCCAAGAACCGGTGGTATTCTTTGGACACGAGAACTTTCGGAGTCACCTAGTGCAG	39100 fluorescence intensity (a.u.)
TTATAAATTAAATTTTATGTAATGAAAATAATATCATTGGCGGAGTCACCTAGTGCAG	3900 fluorescence intensity (a.u.)
